According to the supplement of paper PMC10849652:
About 8,800 targets were measured; listed, in parts, are those with a hit and a random draw of the rest. About 0.5% of all pairs of compound and target were hits.

The targets below were run with CS(=O)(=O)CCNCc1ccc(-c2ccc3ncnc(Nc4ccc(OCc5cccc(F)c5)c(Cl)c4)c3c2)o1 [lapatinib] (assay: log2 fold change, soluble protein after heating vs DMSO (PISA); higher = thermal stabilisation; K562 lysate, 10 uM; active = over 0.2 and 3.5 SD of the protein, either way, in both replicates (recomputed)).
Method in brief: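 Soluble protein was defined as the supernatant remaining after 21,000xg for 90 min, following pooling of heated aliquots and adjustment to 0.5% NP-40 at 4°C. Before that, crude K562 extract at 1 mg/mL protein in PBS pH 7.4 with 1 mM MgCl2 was treated with 10 μM compound for 30 min and heated for 3 min across 48°C-58°C. Quantification used TMTpro 16plex LC-MS/MS with channel sums equalised, and values are log-two fold changes in thermal stability relative to solvent controls from duplicates.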

UniProt Q92879, sequence (Q92879 whole entry, looked up): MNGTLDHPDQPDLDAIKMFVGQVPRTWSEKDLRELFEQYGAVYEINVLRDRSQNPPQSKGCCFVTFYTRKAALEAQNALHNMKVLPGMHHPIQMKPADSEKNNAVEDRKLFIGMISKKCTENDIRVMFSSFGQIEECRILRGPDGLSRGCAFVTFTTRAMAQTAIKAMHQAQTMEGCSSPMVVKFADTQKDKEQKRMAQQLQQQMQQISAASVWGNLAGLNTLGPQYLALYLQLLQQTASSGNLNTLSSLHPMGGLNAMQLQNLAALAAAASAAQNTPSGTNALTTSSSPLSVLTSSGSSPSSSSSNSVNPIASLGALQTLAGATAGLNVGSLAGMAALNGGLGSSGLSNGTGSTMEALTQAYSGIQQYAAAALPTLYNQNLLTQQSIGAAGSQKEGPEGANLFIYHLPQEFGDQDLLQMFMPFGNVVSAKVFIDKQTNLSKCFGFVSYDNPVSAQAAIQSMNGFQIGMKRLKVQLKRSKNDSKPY
UniProt P40227, sequence (P40227 whole entry, looked up): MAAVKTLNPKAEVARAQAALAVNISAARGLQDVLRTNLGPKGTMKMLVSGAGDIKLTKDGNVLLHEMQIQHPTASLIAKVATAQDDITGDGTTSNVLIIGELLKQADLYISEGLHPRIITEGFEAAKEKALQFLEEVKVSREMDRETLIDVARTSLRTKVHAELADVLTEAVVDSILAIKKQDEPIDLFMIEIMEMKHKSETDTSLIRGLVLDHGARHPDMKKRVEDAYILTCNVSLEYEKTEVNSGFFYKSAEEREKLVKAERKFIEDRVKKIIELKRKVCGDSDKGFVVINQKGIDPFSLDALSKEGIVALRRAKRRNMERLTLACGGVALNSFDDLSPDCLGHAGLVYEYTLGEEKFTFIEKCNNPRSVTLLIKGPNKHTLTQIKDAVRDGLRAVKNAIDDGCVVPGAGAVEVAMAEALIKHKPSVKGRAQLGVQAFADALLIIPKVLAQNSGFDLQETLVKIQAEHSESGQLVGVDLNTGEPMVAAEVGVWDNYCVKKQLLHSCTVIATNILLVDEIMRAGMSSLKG
UniProt Q9ULG6, sequence (Q9ULG6 whole entry, looked up): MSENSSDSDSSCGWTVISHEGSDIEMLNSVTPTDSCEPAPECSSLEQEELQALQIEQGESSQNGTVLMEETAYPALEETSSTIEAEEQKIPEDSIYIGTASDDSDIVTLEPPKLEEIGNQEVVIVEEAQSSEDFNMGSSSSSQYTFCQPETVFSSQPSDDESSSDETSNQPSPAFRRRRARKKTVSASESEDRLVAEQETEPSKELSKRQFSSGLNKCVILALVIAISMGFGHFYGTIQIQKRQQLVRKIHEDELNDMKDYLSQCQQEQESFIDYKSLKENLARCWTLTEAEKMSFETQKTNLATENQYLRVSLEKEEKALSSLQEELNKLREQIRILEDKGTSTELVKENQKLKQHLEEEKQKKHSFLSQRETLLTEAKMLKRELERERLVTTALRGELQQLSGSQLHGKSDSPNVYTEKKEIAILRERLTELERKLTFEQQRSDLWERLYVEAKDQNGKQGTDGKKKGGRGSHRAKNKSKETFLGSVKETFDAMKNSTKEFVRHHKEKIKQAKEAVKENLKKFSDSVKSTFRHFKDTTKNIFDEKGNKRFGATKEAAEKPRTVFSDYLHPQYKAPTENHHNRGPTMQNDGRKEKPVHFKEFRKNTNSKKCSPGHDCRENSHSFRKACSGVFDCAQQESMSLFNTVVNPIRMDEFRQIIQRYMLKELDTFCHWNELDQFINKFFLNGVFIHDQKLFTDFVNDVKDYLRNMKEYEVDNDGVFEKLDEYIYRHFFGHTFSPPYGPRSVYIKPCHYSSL
UniProt Q96LT7, sequence (Q96LT7 whole entry, looked up): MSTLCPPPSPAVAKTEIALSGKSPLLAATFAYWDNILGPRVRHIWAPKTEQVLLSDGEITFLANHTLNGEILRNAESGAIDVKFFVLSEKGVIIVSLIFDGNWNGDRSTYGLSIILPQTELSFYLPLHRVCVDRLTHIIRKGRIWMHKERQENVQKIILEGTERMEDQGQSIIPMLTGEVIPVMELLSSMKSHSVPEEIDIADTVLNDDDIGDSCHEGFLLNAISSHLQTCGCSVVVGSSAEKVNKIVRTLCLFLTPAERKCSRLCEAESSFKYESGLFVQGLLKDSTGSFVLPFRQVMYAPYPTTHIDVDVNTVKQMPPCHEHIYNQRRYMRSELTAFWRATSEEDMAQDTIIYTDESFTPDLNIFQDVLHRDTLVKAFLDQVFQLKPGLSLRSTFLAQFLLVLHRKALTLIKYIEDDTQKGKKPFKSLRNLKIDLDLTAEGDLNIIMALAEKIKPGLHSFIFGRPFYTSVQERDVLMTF
UniProt P25440, sequence (P25440 whole entry, looked up): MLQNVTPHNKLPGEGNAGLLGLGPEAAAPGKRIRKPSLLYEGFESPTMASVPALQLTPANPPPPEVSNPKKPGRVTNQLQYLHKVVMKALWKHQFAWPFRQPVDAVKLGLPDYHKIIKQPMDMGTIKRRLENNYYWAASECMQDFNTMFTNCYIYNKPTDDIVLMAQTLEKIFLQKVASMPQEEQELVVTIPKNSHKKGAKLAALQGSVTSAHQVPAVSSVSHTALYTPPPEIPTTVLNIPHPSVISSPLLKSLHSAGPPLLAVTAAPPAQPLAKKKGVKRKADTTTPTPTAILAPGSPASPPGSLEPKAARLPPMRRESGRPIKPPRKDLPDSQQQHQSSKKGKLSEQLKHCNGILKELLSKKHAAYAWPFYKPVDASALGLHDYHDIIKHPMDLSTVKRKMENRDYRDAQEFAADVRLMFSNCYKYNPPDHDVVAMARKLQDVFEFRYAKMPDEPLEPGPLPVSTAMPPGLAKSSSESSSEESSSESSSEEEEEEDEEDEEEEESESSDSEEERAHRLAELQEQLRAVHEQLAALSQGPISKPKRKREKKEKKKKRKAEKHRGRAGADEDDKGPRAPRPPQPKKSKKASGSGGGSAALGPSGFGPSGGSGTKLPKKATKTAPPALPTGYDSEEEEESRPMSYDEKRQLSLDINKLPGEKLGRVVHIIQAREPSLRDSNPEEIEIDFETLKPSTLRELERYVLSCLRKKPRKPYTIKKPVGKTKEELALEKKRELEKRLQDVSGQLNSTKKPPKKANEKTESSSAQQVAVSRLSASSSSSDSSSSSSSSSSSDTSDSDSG
UniProt P98196, sequence (P98196 whole entry, looked up): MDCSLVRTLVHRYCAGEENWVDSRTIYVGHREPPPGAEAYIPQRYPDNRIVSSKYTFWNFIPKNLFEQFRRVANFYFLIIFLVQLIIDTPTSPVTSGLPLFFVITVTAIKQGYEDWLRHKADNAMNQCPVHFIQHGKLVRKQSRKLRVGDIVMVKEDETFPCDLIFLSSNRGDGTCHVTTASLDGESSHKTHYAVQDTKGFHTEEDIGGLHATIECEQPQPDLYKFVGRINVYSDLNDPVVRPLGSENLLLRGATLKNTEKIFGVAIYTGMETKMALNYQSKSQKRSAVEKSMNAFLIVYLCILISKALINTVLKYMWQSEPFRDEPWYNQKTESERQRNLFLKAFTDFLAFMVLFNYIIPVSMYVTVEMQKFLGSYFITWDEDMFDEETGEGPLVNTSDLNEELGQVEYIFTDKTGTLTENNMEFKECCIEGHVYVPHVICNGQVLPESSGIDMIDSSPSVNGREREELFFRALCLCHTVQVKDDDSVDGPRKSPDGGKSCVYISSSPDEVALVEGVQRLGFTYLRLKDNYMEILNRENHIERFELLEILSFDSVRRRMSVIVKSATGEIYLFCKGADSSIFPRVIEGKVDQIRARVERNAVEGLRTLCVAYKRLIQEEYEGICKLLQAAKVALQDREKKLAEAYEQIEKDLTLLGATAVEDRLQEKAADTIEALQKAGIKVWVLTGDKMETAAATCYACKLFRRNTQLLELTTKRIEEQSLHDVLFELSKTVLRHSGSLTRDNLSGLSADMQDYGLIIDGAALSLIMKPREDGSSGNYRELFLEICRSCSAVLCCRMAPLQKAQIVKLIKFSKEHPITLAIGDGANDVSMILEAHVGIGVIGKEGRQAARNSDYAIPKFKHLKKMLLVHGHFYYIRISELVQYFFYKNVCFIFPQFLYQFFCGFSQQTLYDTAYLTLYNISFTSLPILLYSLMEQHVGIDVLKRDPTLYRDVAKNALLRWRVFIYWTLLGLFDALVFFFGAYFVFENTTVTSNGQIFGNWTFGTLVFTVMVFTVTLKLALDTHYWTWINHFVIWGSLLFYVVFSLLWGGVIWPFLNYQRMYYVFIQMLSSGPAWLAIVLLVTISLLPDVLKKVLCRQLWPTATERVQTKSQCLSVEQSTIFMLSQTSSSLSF
UniProt P21127, sequence (P21127 whole entry, looked up): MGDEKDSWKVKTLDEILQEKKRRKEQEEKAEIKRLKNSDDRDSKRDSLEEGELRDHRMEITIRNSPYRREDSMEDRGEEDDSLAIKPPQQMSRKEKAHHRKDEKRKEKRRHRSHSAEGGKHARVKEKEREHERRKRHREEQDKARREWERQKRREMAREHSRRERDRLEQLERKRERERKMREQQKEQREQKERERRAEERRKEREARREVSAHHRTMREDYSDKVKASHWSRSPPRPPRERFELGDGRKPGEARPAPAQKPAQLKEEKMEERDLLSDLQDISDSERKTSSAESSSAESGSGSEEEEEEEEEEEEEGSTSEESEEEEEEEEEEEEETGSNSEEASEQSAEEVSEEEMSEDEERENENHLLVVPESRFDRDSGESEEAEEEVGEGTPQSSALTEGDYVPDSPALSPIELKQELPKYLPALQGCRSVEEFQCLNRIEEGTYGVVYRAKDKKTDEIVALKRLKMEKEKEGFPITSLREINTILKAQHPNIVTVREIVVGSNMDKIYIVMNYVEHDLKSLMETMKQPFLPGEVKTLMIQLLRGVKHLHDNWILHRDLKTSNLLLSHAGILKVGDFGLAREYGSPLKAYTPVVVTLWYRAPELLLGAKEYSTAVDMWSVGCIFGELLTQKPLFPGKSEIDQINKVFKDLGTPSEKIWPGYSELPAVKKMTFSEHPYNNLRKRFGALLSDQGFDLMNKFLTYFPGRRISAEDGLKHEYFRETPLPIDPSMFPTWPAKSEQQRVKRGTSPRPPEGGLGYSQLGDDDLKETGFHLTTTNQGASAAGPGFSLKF

log2 fold change, inactive:
AURKAIP1 (UniProt Q9NWT8) -0.001
CDC42BPA isoform 6 (UniProt Q5VT25) -0.029
BMS1 (UniProt Q14692) -0.029
ATP9B (UniProt O43861) -0.063
BUD23 isoform 3 (UniProt O43709) 0.052
ATXN2 (UniProt F8WB05) 0.06
ATP11A (UniProt P98196) -0.118
C8orf37 (UniProt Q96NL8) -0.095
CELF2 isoform 3 (UniProt O95319) 0.039
CDS2 (UniProt O95674) 0.02
CAMLG (UniProt P49069) 0.009
CAPNS1 (UniProt P04632) 0.064
C12orf45 (UniProt Q8N5I9) -0.027
CDK9 isoform 2 (UniProt P50750) -0.103
CCPG1 isoform 5 (UniProt Q9ULG6) 0.114
CELF1 isoform 4 (UniProt Q92879) 0.011
CDC42EP4 (UniProt Q9H3Q1) 0.031
BLOC1S6 (UniProt Q9UL45) -0.018
CCNB2 (UniProt O95067) -0.048
CASP3 (UniProt P42574) 0.013
CHAC2 (UniProt Q8WUX2) 0.038
CBX5 (UniProt P45973) 0.06
ATG7 (UniProt O95352) 0.006
CHAF1A (UniProt Q13111) 0.014
C9orf72 (UniProt Q96LT7) 0.061
ATRIP (UniProt Q8WXE1) -0.046
CAMK2G isoform 8 (UniProt Q13555) -0.013
CCT6A (UniProt P40227) -0.01
C2CD5 isoform 3 (UniProt Q86YS7) -0.031
CHCHD4 isoform 2 (UniProt Q8N4Q1) 0.045
C19orf54 (UniProt Q5BKX5) -0.003
BPHL (UniProt Q86WA6) -0.099
CCNB1 (UniProt P14635) -0.029
CDK11B (UniProt P21127) -0.017
C3 (UniProt P01024) 0.011
CASC4 (UniProt Q6P4E1) -0.038
BRD2 isoform 2 (UniProt P25440) 0.014
CDAN1 (UniProt Q8IWY9) 0.009
CCDC85B (UniProt Q15834) 0
CARS isoform 3 (UniProt P49589) -0.006
